Consider twelve molecules from PubChem BioAssay (EPA / NIEHS).

Records with an inconclusive call do not appear. Calls of active or inactive are those of the source. The calls were made as follows: active = hit-call score of the fitted dose curve at least 0.9, where 1 is the maximum; inconclusive = response in the unintended direction; inactive = score below 0.9.

Chain of rat Serotonin, 5-Hydroxytryptamine Receptor (5HT), Non-Selective Binding, Htr1a (gene 24473) (P19327 whole entry, looked up): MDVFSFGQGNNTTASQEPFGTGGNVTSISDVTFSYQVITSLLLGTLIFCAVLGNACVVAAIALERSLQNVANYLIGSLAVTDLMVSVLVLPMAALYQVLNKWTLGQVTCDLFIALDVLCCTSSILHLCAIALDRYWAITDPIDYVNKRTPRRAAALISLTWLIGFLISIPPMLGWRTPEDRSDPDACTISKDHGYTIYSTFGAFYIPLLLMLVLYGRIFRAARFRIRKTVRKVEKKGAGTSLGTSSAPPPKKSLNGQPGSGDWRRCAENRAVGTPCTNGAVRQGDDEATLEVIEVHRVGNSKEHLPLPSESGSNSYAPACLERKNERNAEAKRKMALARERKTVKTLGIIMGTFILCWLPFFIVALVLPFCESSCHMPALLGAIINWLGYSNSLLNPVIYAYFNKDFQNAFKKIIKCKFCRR
Chain of Adra2b (gene 24174) (P19328 whole entry, looked up): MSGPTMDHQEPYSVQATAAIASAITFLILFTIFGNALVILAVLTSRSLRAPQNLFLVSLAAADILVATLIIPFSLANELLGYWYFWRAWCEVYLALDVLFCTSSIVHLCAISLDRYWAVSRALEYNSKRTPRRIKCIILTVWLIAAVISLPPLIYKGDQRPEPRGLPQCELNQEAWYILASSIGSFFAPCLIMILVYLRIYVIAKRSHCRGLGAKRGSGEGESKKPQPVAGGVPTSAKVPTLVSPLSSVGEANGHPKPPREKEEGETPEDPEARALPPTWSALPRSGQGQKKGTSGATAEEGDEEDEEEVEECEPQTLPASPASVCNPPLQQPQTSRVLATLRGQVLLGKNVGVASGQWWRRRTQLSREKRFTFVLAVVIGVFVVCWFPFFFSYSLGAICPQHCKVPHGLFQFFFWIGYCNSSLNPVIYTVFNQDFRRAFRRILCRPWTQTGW
Chain of rat Corticotropin Releasing Factor Receptor (CRF), Crhr1 (gene 58959) (P35353 whole entry, looked up): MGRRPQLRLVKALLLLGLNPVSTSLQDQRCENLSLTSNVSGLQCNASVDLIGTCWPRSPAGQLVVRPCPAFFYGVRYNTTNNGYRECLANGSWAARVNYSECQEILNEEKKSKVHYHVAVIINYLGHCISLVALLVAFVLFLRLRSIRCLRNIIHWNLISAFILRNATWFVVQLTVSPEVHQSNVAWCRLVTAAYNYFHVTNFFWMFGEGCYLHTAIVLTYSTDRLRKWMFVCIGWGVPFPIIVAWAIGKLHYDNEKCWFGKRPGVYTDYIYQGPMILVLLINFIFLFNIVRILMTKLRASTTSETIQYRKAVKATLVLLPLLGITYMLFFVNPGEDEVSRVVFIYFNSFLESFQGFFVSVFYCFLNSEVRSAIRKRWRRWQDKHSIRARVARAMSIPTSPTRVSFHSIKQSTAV

The first assay has as its target rat Serotonin, 5-Hydroxytryptamine Receptor (5HT), Non-Selective Binding, Htr1a (gene 24473) (UniProt P19327). Put plainly: NVS_GPCR_r5HT_NonSelective: NovaScreen (NVS) G Protein-Coupled Receptor Assay for rat Serotonin, 5-Hydroxytryptamine Receptor (5HT), Non-Selective Binding (AID 2283295). Put shortly: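 Radioligand displacement on rat cortical membranes, 1 h incubation, filter-based scintillation counting. Primary duplicates at 25 uM, actives retested in concentration series; loss of signal fitted against DMSO as baseline.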
Consider `N#Cc1c[nH]cc1-c1cccc2c1OC(F)(F)O2`, for which the outcome was inactive.

For the molecule `COC(=O)N(C(=O)N1CO[C@@]2(C(=O)OC)Cc3cc(Cl)ccc3C2=N1)c1ccc(OC(F)(F)F)cc1`, the molecule was classed as inactive.

For `Cc1ccc(N=CN(C)C=Nc2ccc(C)cc2C)c(C)c1`, the molecule was classed as inactive.

A further assay deals with rat Adrenergic, Alpha 1A Receptor (Adra1A), Adra1a (gene 29412) (UniProt P43140). Put plainly: NVS_GPCR_rAdra1A: NovaScreen (NVS) G Protein-Coupled Receptor Assay for rat Adrenergic, Alpha 1A Receptor (Adra1A) (AID 2283296). The method in brief: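 Rat cortical membranes pretreated with chlorethyl clonidine; competitive radioligand displacement, 1 h. Filter-based scintillation counting. Primary screen in duplicate at 25 uM, actives followed in concentration series.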
Chain of rat Adrenergic, Alpha 1A Receptor (Adra1A), Adra1a (gene 29412) (P43140 whole entry, looked up): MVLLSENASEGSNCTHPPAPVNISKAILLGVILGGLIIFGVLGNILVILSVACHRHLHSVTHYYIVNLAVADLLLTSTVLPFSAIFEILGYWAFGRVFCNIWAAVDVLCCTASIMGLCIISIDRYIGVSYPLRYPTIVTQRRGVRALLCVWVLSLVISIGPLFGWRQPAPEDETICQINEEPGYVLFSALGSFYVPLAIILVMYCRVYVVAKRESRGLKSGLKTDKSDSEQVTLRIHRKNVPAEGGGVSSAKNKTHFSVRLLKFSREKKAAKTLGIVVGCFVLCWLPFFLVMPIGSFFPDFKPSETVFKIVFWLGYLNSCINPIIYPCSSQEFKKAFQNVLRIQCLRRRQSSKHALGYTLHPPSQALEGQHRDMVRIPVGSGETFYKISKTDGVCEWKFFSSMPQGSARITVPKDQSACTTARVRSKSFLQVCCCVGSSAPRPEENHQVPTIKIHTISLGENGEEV
For the molecule `Cn1c(-c2ccccc2)cc(-c2ccccc2)[n+]1C`, the AC50 (in general, the midpoint of the concentration-response curve, whichever way the signal moves) is 7.91 µM (active).

`CNC(=O)Oc1cccc2ccccc12`: the result was inactive.

Turning to `COP(=O)(OC)O/C(C)=C/C(=O)N(C)C`, the result was inactive.

Regarding `Cc1ccc(N=CN(C)C=Nc2ccc(C)cc2C)c(C)c1`, the molecule was called inactive.

A further assay deals with rat Adrenergic, Alpha 1B Receptor (Adra1B), gene 24173. Put plainly: NVS_GPCR_rAdra1B: NovaScreen (NVS) G Protein-Coupled Receptor Assay for rat Adrenergic, Alpha 1B Receptor (Adra1B) (AID 2283297). The method in brief: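 Rat liver membranes, radioligand displacement with filter-based scintillation detection, 1 h incubation. Primary screen in duplicate at 25 uM; actives retested in concentration series; activity relative to DMSO.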
Consider `CC1(C)CCC(=Cc2ccc(Cl)cc2)C1(O)Cn1cncn1` (stereo not drawn), for which the call was inactive.

For the molecule `Cn1c(-c2ccccc2)cc(-c2ccccc2)[n+]1C`, the AC50 is 16.5 µM (active).

`COc1cc(Cl)c(OC)cc1Cl`: the outcome was inactive.

The target in another assay is rat Adrenergic Receptor, Alpha 2 (Adra2), Non-selective Binding, Adra2a (gene 25083) (UniProt P22909). Put plainly: NVS_GPCR_rAdra2_NonSelective: NovaScreen (NVS) G Protein-Coupled Receptor Assay for rat Adrenergic Receptor, Alpha 2 (Adra2), Non-selective Binding (AID 2283299). Put shortly: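 Rat cortical membranes, radioligand competitive displacement read by filter-based scintillation counting 1.25 hours after dosing. Primary screen in duplicate at 25 uM; actives followed up in concentration series.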
Chain of rat Adrenergic Receptor, Alpha 2 (Adra2), Non-selective Binding, Adra2a (gene 25083) (P22909 whole entry, looked up): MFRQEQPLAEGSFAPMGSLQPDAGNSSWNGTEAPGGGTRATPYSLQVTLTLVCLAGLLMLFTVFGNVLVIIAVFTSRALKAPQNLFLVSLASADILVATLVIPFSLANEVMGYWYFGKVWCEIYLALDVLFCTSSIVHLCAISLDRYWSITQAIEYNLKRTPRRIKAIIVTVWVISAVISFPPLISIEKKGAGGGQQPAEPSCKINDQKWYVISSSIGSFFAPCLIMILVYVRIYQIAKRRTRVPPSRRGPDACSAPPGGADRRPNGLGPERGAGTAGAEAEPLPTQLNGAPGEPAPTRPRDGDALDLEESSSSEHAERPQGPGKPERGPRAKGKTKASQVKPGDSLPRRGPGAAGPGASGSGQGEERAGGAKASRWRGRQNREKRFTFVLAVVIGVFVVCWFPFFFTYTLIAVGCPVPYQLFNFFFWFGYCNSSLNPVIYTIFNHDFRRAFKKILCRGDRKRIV
Regarding `N#Cc1c[nH]cc1-c1cccc2c1OC(F)(F)O2`, the result was inactive.

Turning to `CCCN(CC)CC1COC2(CCC(C(C)(C)C)CC2)O1` (stereo not drawn), the AC50 was 16.7 µM (active).

Consider `Cn1c(-c2ccccc2)cc(-c2ccccc2)[n+]1C`, for which the half-maximal activity concentration (AC50) is 3.72 µM (active).

In the case of `COC(=O)N(C(=O)N1CO[C@@]2(C(=O)OC)Cc3cc(Cl)ccc3C2=N1)c1ccc(OC(F)(F)F)cc1`, the molecule was called inactive.

For `Cc1ccc(N=CN(C)C=Nc2ccc(C)cc2C)c(C)c1`, the AC50 is 0.219 µM (active).

Another assay addresses rat Corticotropin Releasing Factor Receptor (CRF), Crhr1 (gene 58959) (UniProt P35353). Put plainly: NVS_GPCR_rCRF: NovaScreen (NVS) G Protein-Coupled Receptor Assay for rat Corticotropin Releasing Factor Receptor (CRF) (AID 2283300). Here is the method: NVS_GPCR_rCRF is a biochemical, single-readout assay that uses extracted gene-proteins from Rat cortical membranes in a tissue-based cell-free assay. Measurements were taken 2 hours after chemical dosing in a 96-well plate.NVS_GPCR_rCRF is one of one assay component(s) measured or calculated from the NVS_GPCR_rCRF assay. It is designed to make measurements of radioligand binding, a form of binding reporter, as detected with scintillation counting signals by […] radiodetection technology.Data from the assay component NVS_GPCR_rCRF was analyzed into 1 assay endpoint. This assay endpoint, NVS_GPCR_rCRF, was analyzed in the positive analysis fitting direction relative to DMSO as the negative control and baseline of activity. Using a type of binding reporter, loss-of-signal activity can be used to understand changes in the binding as they relate to the gene Crhr1. Furthermore, this assay endpoint can be referred to as a primary readout, because the performed assay has only produced 1 assay endpoint. To generalize the intended target to other relatable targets, this assay endpoint is annotated to the gpcr intended target family, where the subfamily is secretin receptor.
Binding assays used specific radioligands (tritiated, iodinated) with non-radioactive competitive displacement ligands in agonist or antagonist protocols (as indicated) and various reference compounds and inhibitors to titrate specific binding to receptors and transporters. Most enzyme assays (CYPs, kinases, phosphatases, proteases, HDACs) used recombinant protein and specific substrates (fluorescence mostly, some colorimetric and radioactive) and inhibitors, followed by a biochemical separation of substrate and product. All assays for the biochemical HTS were initially run in duplicate at a single concentration (10 uM for CYP450 assays and 25 uM for all others). […] Each assay was run with positive and negative controls, and concurrent controls on every plate. […]
Turning to `CCN(CC)C(=O)C(C)Oc1cccc2ccccc12` (stereo not drawn), the molecule was called inactive.

On to `COC(=O)N(C(=O)N1CO[C@@]2(C(=O)OC)Cc3cc(Cl)ccc3C2=N1)c1ccc(OC(F)(F)F)cc1`, for which the outcome was inactive.

For `N#CN=C1SCCN1Cc1ccc(Cl)nc1`, the molecule was classed as inactive.

The next assay addresses Adra2b (gene 24174) (UniProt P19328). Put plainly: NVS_GPCR_rmAdra2B: NovaScreen (NVS) G Protein-Coupled Receptor Assay for hybird cells Adrenergic, Alpha 2B Receptor (Adra2B) (AID 2283306). Here is the method: NVS_GPCR_rmAdra2B is a biochemical, single-readout assay that uses extracted gene-proteins from neuroglioma/blastoma hybrid cells in a tissue-based cell-free assay. Measurements were taken 1 hour after chemical dosing in a 48-well plate.NVS_GPCR_rmAdra2B is one of one assay component(s) measured or calculated from the NVS_GPCR_rmAdra2B assay. It is designed to make measurements of radioligand binding, a form of binding reporter, as detected with scintillation counting signals by Filter-based radiodetection technology.Data from the assay component NVS_GPCR_rmAdra2B was analyzed into 1 assay endpoint. This assay endpoint, NVS_GPCR_rmAdra2B, was analyzed in the positive analysis fitting direction relative to DMSO as the negative control and baseline of activity. Using a type of binding reporter, loss-of-signal activity can be used to understand changes in the binding as they relate to the gene Adra2b. Furthermore, this assay endpoint can be referred to as a primary readout, because the performed assay has only produced 1 assay endpoint. To generalize the intended target to other relatable targets, this assay endpoint is annotated to the gpcr intended target family, where the subfamily is rhodopsin-like receptor.
Binding assays used specific radioligands (tritiated, iodinated) with non-radioactive competitive displacement ligands in agonist or antagonist protocols (as indicated) and various reference compounds and inhibitors to titrate specific binding to receptors and transporters. Most enzyme assays (CYPs, kinases, phosphatases, proteases, HDACs) used recombinant protein and specific substrates (fluorescence mostly, some colorimetric and radioactive) and inhibitors, followed by a biochemical separation of substrate and product. All assays for the biochemical HTS were initially run in duplicate at a single concentration (10 uM for CYP450 assays and 25 uM for all others). […] Each assay was run with positive and negative controls, and concurrent controls on every plate. The follow-up (secondary) screen tested active chemical-pairs in concentration series, as well as a few additional assays not tested in the primary screen, some selected negative inactives, and several cases re-run in the concentration series for confirmatory purposes.
Take `CCCN(CC)CC1COC2(CCC(C(C)(C)C)CC2)O1` (stereo not drawn): the AC50 is 25 µM (active).

As to `Cn1c(-c2ccccc2)cc(-c2ccccc2)[n+]1C`, the AC50 is 0.891 µM (active).

Take `Cc1ccc(N=CN(C)C=Nc2ccc(C)cc2C)c(C)c1`: the AC50 was 0.779 µM (active).

Turning to `CN/C(=N\[N+](=O)[O-])NCc1cnc(Cl)s1`, the AC50 was 8.79 µM (active).

For the molecule `N#CN=C1SCCN1Cc1ccc(Cl)nc1`, the outcome was inactive.
